In PubChem BioAssay AID1259313 (Sanford-Burnham Center for Chemical Genomics, 2017):
“And” between values parts separate entries of the source, which are not always exact repeats. Identical values can stand only once. Among all 340,000 compounds or so, about 8,500 (2.5%) were called active.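 Rule for the calls: active = melting temperature shift of at least 10% of the positive control shift, at one fixed dose; inactive = the rest.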 The sample as a whole holds a higher share of actives than the screen did.

The compounds below were run on Glutamate receptor ionotropic, NMDA 3A (GRIN3A) ligand-binding domain (assay: binders of NR3A ligand-binding domain, primary screen, biophysical, differential scanning fluorimetry, uHTS (AID 1259313)). Conditions: NR3A LBD differential scanning fluorimetry, at 25 µM, active compounds read high, 0% = protein alone, 100% = glycine-bound protein.

Tm shift relative to glycine control, inactive:
CC1CC1C(=O)OCC(=O)c1c(N)n(C)c(=O)n(C)c1=O (centres undefined) -0.75%
CC1(C)CC(=O)C=C(NCCCN2CCCC2=O)C1 -0.27%
Cc1ccc(COc2ccc(C(=O)NN)cc2)cc1 -4.77%
CCOC(=O)c1c(-c2ccccc2)oc2cc(Br)c(O)c(C=O)c12 -7.04%
C=CCn1c(P(C)(=O)O)nc2ccccc21 -0.35% and 1.55%
COc1cc2ccccc2cc1C(=O)Nc1ccncc1 -12.5%
O=C(CCc1ccc(S(=O)(=O)N2CCOCC2)cc1)OCC(=O)c1ccc(Br)cc1 -0.17%
Cc1ccc2nc(C)c3c(c2c1)N(c1ccccc1)CC3 -1.71%
Cc1ccc(CC2C(=O)N(c3ccc(F)cc3)C(=O)C2C)cc1 (centres undefined) 1.55%
CC(=O)Nc1ccc(NC(=O)CCN2C(=O)C3CC=CCC3C2=O)cc1 (centres undefined) -1.24%
O=C(Cc1cccs1)N/N=C/c1ccc(OCc2ccccc2)cc1 2.17%
Cc1ccc(C(=O)N/N=C/c2cccc3ccccc23)cn1 -0.89%
Nc1cccc(S(=O)(=O)Nc2ccc(SC(F)F)cc2)c1 -8.52%
O=C(O)c1ccc2c(c1)C(=O)N(NC(=O)c1ccc(O)cc1)C2=O 0.18%
O=C(c1ccco1)N1CCN=C1SCc1cccc(Cl)c1 0.08%
CN(C)CCCn1c(SCc2ccc(Cl)cc2)nnc1-c1ccncc1 -5.52%
O=C(NCC(O)c1ccc([N+](=O)[O-])cc1)C1CCCCC1 (centres undefined) -0.64%
O=C(CCN1C(=O)C2CCCCC2C1=O)Nc1ccc(OC(F)F)cc1 (centres undefined) 2.89%
CCOc1ccc2nc(C(=O)N3CCCC(C)C3)sc2c1 (centres undefined) 3.03%
Cc1ccc(Br)c(NS(=O)(=O)c2cccc(C(=O)N3CCNC(=O)C3)c2)c1 -2.24%
Cc1c(NS(=O)(=O)c2cccc(C(=O)Nc3ccc(SC(F)F)cc3)c2)c(=O)n(-c2ccccc2)n1C -4.82%
O=C(CC(NS(=O)(=O)c1ccc(Cl)cc1)c1ccco1)NC1CCCC1 (centres undefined) -0.32%
O=C(COC(=O)c1ccc(F)cc1)NCC1COc2ccccc2O1 (centres undefined) 0.36%
COc1ccc(CNC(=O)CN2CCC(n3nnc4cc(F)ccc43)CC2)cc1 0.17%
O=C(NN1CCOCC1)c1cccc(F)c1 -0.08%
CC(C)(Oc1ccc(C2CC2(Cl)Cl)cc1)C(=O)O (centres undefined) -0.77%
CCc1ccc(NC(=O)C(C)OC(=O)/C=C/c2cccc([N+](=O)[O-])c2)cc1 (centres undefined) 0.39%
S=C(Nc1ccc(Br)cc1)NC1CCN(Cc2ccccc2)CC1 -2.33%
COc1ccc(S(=O)(=O)N/N=C\c2ccc(OC)c(COc3ccc(C)cc3[N+](=O)[O-])c2)cc1 7.36%
O=C(OCC(=O)N1CCc2ccccc21)c1ccc([N+](=O)[O-])cc1 1%
CN(CCc1ccccn1)C1CCCN(S(=O)(=O)c2ccccc2Cl)C1 (centres undefined) -1.11%
NS(=O)(=O)c1ccc(NC(=O)COC(=O)c2ccco2)cc1 -3.86%
Cc1ccc(C)c(NC(=O)C(OC(=O)c2ccc(C)s2)c2ccccc2)c1 (centres undefined) -6.89%
Cc1cc(C)cc(OCC(=O)OCC(=O)NC2CCCC2)c1 1.75%
CCN(CC)c1ccc(C(=O)N/N=C(\C)c2cccc(OC)c2)cc1 2.58%
COc1ccc(CSc2nnnn2-c2ccc(C(=O)O)cc2)cc1 3.65%
CCc1ccc(CNC(=O)C2CCN(c3nnc(C)c4c(C)n(-c5ccc(C)cc5)nc34)CC2)cc1 -2.58%
O=C(c1cc2ccccc2o1)N1CCN(Cc2ccccc2)CC1 0.09%
O=C(O)CSc1c2c(nc3cc(C(=O)Nc4cccc(C(F)(F)F)c4)ccc13)CCCC2 -1.44%
COc1ccc(CCNS(=O)(=O)c2cc3c(cc2C)NC(=O)CO3)cc1OC 2.97%
CCOC(=O)c1ccc(NC(=O)CNC(=O)c2ccco2)cc1 -0.36%
CCOC(=O)C1CCN(C(=O)Nc2ccc(Cl)cc2)CC1 3.57%
CC1CC(C)CN(CCC(=O)Nc2ccc3c(c2)CCC3)C1 (centres undefined) 2.54%
CSc1ncccc1C(=O)Nc1ccc2c(c1)OCO2 -2.2%
CCC(=O)Nc1nc(C)c(C(=O)Nc2cccc(Cl)c2)s1 0.19%
CCN(c1ccccc1)S(=O)(=O)c1cccc(C(=O)NCc2ccccc2CN2CCOCC2)c1 2.34%
CCOC(=O)NC(=O)CSc1nnc(SCCC(=O)O)s1 -2.83%
O=C(CCNS(=O)(=O)c1ccc(Br)s1)NCc1ccccc1Cl -2.24%
O=C(CSc1ncnc2scc(-c3ccccc3)c12)NCc1ccc2c(c1)OCO2 -0.99%
COc1cc(OC)cc(C(=O)NCC(=O)N2CCCCCCC2)c1 3.22%
NC(=O)C1(Nc2ccc(-c3ccccc3)cc2)CCCC1 2.37%
CC(=O)c1cccc(NC(=O)C2CCCN2S(=O)(=O)c2cccc3nsnc23)c1 (centres undefined) 1.52%
CCCN(C(=O)c1nc2nccc(C)n2n1)c1c(N)n(Cc2ccccc2)c(=O)[nH]c1=O -5.77%
NC(=S)Nc1c(Cl)cccc1Cl 2.25%
Cc1c(NC(=S)NC(=O)CCc2ccccc2)c(=O)n(-c2ccccc2)n1C -3.07%
COCCCNC(=O)CNC(=O)c1nn(-c2ccc(OC)cc2)c(=O)c2ccccc12 -1.01%
CSCCC(NC(=O)c1ccccc1)C(=O)N1CCCCCCC1 (centres undefined) 0.17%
C/C(=N\NS(=O)(=O)c1ccccc1)c1c(O)cc(C)oc1=O 5.22%
Cn1cccc1C1(C(F)(F)F)NCCNC1=O (centres undefined) -0.65%
Cc1c(CCC(=O)O)c(=O)oc2c(C)c(OCc3ccccc3Cl)ccc12 0.1%
CCN(CC)CCCC(C)n1c2nc(=O)[nH]c(=O)c-2nc2cc(Cl)ccc21 (centres undefined) -386%
O=C(Cc1ccc(Cl)cc1)c1ccccc1 -0.17%
CC/C(=N/Nc1ccccc1)c1cnnc(SC)n1 1.52%
O=C(NCCN1C(=O)C2C3C=CC(C3)C2C1=O)Nc1ccccn1 (centres undefined) -0.55%
Cc1ccc(Nc2nc(C)cc(C)c2C(N)=O)cc1 -2.09%
COc1ccc(C(=O)CC(=O)C(=O)Nc2cc([N+](=O)[O-])ccc2OC)cc1 2.73%
COC(=O)C1(C)NC(c2ccc(C)cc2)C2C(=O)N(c3ccc(F)cc3)C(=O)C21 (centres undefined) 2.13%
O=C(CSc1nnc(-c2ccncc2)o1)NCc1ccc(Cl)cc1 1.65%
Oc1ccc2nc(Cc3ccccc3)[nH]c2c1 -5.45%
COc1ccccc1N1CCN(c2ncnc3sc(C)c(-c4ccccc4)c23)CC1 1.26%
CCCNC(=O)Nc1ccccc1C(=O)Nc1ccc(OC)cc1 0%
COCC(C)N=CC1=C(O)CC(C)(C)CC1=O (centres undefined) 1.32%
CSc1ncccc1C(=O)Nc1ccc(C)cn1 0.09%
CC(=O)c1cc(-c2ccccc2)n(CC(=O)NC2CCCCC2)c1C 0.92%
COc1cc(CNC2CCCCC2)c(Br)cc1OC1CCCC1 -0.72%

Tm shift relative to glycine control, active:
CNS(=O)(=O)c1ccc(NC(=O)Nc2ccc3c(c2)OCO3)cc1 11.2%
Cc1ccc(-c2nn(-c3ccccc3)cc2C(=O)Nc2cccc(S(=O)(=O)N3CCOCC3)c2)cc1 10.7%
Cc1ccc(NC(=O)NC(=O)CSc2nnc(-c3ccc(OC(F)F)cc3)n2N)c(C)c1 47.6%
Nc1nnc(SCC(=O)Nc2ccc3nc(SCC(=O)Nc4ccccc4)sc3c2)s1 29.3%
COC(=O)c1ccc(NC(=O)c2ccco2)cc1 21.7%
CCOc1ccccc1N1CCN(C(=S)Nc2ccc(S(N)(=O)=O)cc2)CC1 31.7%
Cc1cccc(NC(=S)NCc2ccc3[nH]c4c(c3c2)CCCC4)c1 16.4%
CCOc1ccc2nc(NC(=O)c3cc([N+](=O)[O-])ccc3N3CCOCC3)sc2c1 17%
COc1ccc(-c2nn(-c3ccccc3)cc2/C=C2/SC(=S)N(CCCC(=O)O)C2=O)c(C)c1 12.5%
COc1cccc(Cn2cc(/C=N/NC(=O)c3cc(O)cc(O)c3)c3ccccc32)c1 15.4%
COc1ccc(C(=O)Oc2cc(/C=N/NS(=O)(=O)c3ccc(C)cc3)ccc2OC)cc1 14.3%
Cc1cccc(C(=O)N2CCN(S(=O)(=O)N3CCCCC3)CC2)c1 11.1%
Cn1cccc1C(=O)N1CCc2ccccc2C1 38.1%
CCCCNS(=O)(=O)c1ccc2nc(SCC(=O)Nc3cc(C)cc(C)c3)[nH]c2c1 23.7%
O=C(/C=C(O)/C=C/c1ccc(O)cc1)/C=C/c1ccc(O)cc1 19%
O=C(Nc1ccccc1Cl)/C(Cl)=C(\Cl)S(=O)c1ccccc1 (centres undefined) 11.6%
CC(C)NC(=O)C(=O)NCCCOC(C)C 18.7%
COc1ccc2[nH]cc(/C=C(/C#N)S(=O)(=O)c3ccccc3)c2c1 13.2%
Nc1ccccc1/C=N\N=C/c1ccccc1N 10.2%
